According to PubChem BioAssay (NCI):
The panel holds about 83,000 compounds, 20% with a hit somewhere; the sample as a whole holds those more often.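 Results are percent growth after 48 hours of single-concentration exposure. 100 means growth as in untreated cells, lower positive values show inhibition; negative values down to -100 show cell death.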 Values without a mark were called inactive. Active and inactive are the calls of the source. Rule for the calls: active = growth percent below 10; inactive = the rest.

Assays:
Experiment in all cases: NCI-60 one-dose screen, 48 h (100 = growth as untreated, 0 = no growth, -100 = all killed)
Conditions in all cases: 10 µM unless noted
DU-145 prostate = system: DU-145 prostate
K-562 leukemia = system: K-562 leukemia
MALME-3M melanoma = system: MALME-3M melanoma
MDA-MB-231 breast = system: MDA-MB-231 breast
RXF 393 renal = system: RXF 393 renal
SF-268 CNS = system: SF-268 CNS
SF-295 CNS = system: SF-295 CNS
SF-539 CNS = system: SF-539 CNS
UACC-257 melanoma = system: UACC-257 melanoma
M14 melanoma = system: M14 melanoma
HCT-15 colon = system: HCT-15 colon
HT29 colon = system: HT29 colon
SNB-75 CNS = system: SNB-75 CNS
SNB-19 CNS = system: SNB-19 CNS
U251 CNS = system: U251 CNS
PC-3 prostate = system: PC-3 prostate
SK-MEL-5 melanoma = system: SK-MEL-5 melanoma
UACC-62 melanoma = system: UACC-62 melanoma
LOX IMVI melanoma = system: LOX IMVI melanoma
SK-MEL-28 melanoma = system: SK-MEL-28 melanoma

Compound | growth (DU-145 prostate) | growth (K-562 leukemia) | growth (MALME-3M melanoma) | growth (MDA-MB-231 breast) | growth (RXF 393 renal) | growth (SF-268 CNS) | growth (SF-295 CNS) | growth (SF-539 CNS) | growth (UACC-257 melanoma) | growth (M14 melanoma) | growth (HCT-15 colon) | growth (HT29 colon) | growth (SNB-75 CNS) | growth (SNB-19 CNS) | growth (U251 CNS) | growth (PC-3 prostate) | growth (SK-MEL-5 melanoma) | growth (UACC-62 melanoma) | growth (LOX IMVI melanoma) | growth (SK-MEL-28 melanoma)
CN(C)CCCNC(=O)c1cncnc1Nc1ccc(OCc2cccc(F)c2)c(Cl)c1 | 23.4% | -57.7% (active) | -11.7% (active) | -43.4% (active) | 20.5% | 34.5% | 71.9% | -71.2% (active) | -63.2% (active) | -71.4% (active) | -37.6% (active) | -49.7% (active) | -18.2% (active) | 57.3% | -52.5% (active) | 0.306% (active) | 61.3% | -84.7% (active) | -88.1% (active) | -86.1% (active)
COc1ccc(C(=O)N2c3ccccc3Sc3ccccc32)c(C(F)(F)F)c1 | 14.2% | -7.9% (active) | 59.7% | 23.9% | 15.4% | 35.2% | 5.14% (active) | -10.1% (active) | 61.5% | 2.2% (active) | 18% | 3.4% (active) | 29.3% | 30.8% | 19% | 15.5% | 5.29% (active) | 31.6% | 16.7% | 52%
Cc1ccc2c(-n3nc(C#N)c(C#N)c3N)cc(=O)[nH]c2c1 | 94% | 76% | 78.2% | 85.5% | 100% | 94.4% | 94% | 89.8% | 87.9% | 84.9% | 87.9% | 93.7% | 110% | 88.6% | 86.4% | 71.1% | 93.5% | 80.2% | 81% | 94.1%
COc1ccc(-c2nc(/C=C3\C(=O)N(C)c4ccccc43)c3ccccn23)cc1 | 93% | 95.9% | 72.5% | 85.2% | 67.4% | 66% | 83.2% | 72.7% | 86% | 99.1% | 90% | 96.8% | 51.1% | 78.7% | 75.1% | 86.9% | 65.5% | 68.5% | 65.2% | 99.6%
CCCCCCCCCCCCCOC(=O)c1c(C)[nH]c(/C=C2\N=C(c3ccc[nH]3)C=C2OC)c1C | 29.3% | 5.53% (active) | 41.8% | 19.6% | 27.7% | 34.2% | 49.9% | 10.8% | 38.7% | 1.88% (active) | 4.86% (active) | 8.1% (active) | 21.2% | 48.1% | 23.9% | 27.6% | -89.1% (active) | -19.1% (active) | -56.4% (active) | 30.2%
COc1cc(-c2nc3cc(Cl)c(Cl)cc3[nH]2)ccc1OCC(=O)N=Nc1c(O)[nH]c2ccc(Cl)cc12 | 6.51% (active) | -11.7% (active) | -16.4% (active) | -43.8% (active) | -6.73% (active) | -24.5% (active) | -18% (active) | -36% (active) | 7.43% (active) | -35.8% (active) | 58.4% | 9.24% (active) | 6.76% (active) | 9.74% (active) | -89.4% (active) | 0.522% (active) | -62.9% (active) | -11.7% (active) | -83.5% (active) | -2.83% (active)
C[C@H](CCCC(=O)NCC#CCN1CCN(C)CC1)[C@H]1CC[C@H]2[C@@H]3CC[C@@H]4CC(=O)CC[C@]4(C)[C@H]3CC[C@]12C | 102% | 57.9% | 65.7% | 102% | 86.3% | 95.5% | 106% | 78.6% | 96.3% | 85.1% | 78.6% | 32.2% | 89.8% | 102% | 88% | 77.1% | 90.7% | 97.7% | 86.7% | 89.3%
Nc1nc(N)c2c(n1)NC(c1cccc(Nc3ccnc4cc(C(F)(F)F)ccc34)c1)CC(c1ccc(Br)cc1)=N2 (stereo not given) | 71.2% | 10.5% | 53.6% | 57.3% | 40.7% | 61.4% | 52% | 83.9% | 71.5% | 42.9% | 19.5% | 10.9% | 57.2% | 66.4% | 44.7% | 36.6% | 48.1% | 77.9% | 24.6% | 73.6%
CN1CCN(C(=O)[C@@]2(C)CC[C@]3(C)CC[C@]4(C)C(=CC[C@@H]5[C@@]6(C)CCC(=O)NC(C)(C)[C@@H]6CC[C@]54C)[C@@H]3C2)CC1 | 86.7% | 16% | 19.8% | 61.1% | 35% | 63.1% | 90.5% | 43.9% | -12.9% (active) | 0.579% (active) | 30.3% | 3.61% (active) | 87.3% | 79.4% | 40.4% | 27.4% | -41% (active) | 26.4% | 8.99% (active) | -6.92% (active)
CCCCNC(=O)c1cc([N+](=O)[O-])cc(C2CCCCC2)c1O | 57.6% | 28.2% | 1.91% (active) | 31.4% | 42% | 43.9% | 15.9% | 47.9% | 24.6% | 44.4% | 42.7% | 69.7% | 58.6% | 40.3% | 24.1% | 27.1% | -12.6% (active) | 20.3% | 36.2% | 34.3%
COc1ccc(NC(=O)Nc2ccc(OCCCCCC(=O)NO)cc2)cc1 | 106% | 88.3% | 97.5% | 105% | 98.3% | 101% | 109% | 103% | 73.4% | 95.3% | 117% | 88.8% | 93.2% | 102% | 101% | 97.8% | 104% | 89.4% | 96.4% | 103%
Cc1ccc(S(=O)(=O)Oc2ccc3sc4cccc(NCCN(C)C)c4c(=O)c3c2)cc1 | -89.5% (active) | -64.6% (active) | -99.4% (active) | -96.7% (active) | -87.4% (active) | -82.1% (active) | -92.3% (active) | -95.3% (active) | -80.6% (active) | -84.9% (active) | -94.2% (active) | -60.6% (active) | -92.9% (active) | -60% (active) | -78.6% (active) | -86.4% (active) | -99% (active) | -98.2% (active) | -96.5% (active) | -92.4% (active)
O=C(Nc1ncccc1OCc1ccccc1)NC1CCCCCC1 | 92% | 70.6% | 90.2% | 90.1% | 106% | 92.3% | 85.4% | 98.2% | 105% | 95.3% | 80.7% | 74.6% | 97.7% | 97.9% | 96.2% | 48.1% | 69.1% | 71.6% | 90.6% | 93.6%
CCCCNc1nnc2n(Cc3ccccc3)c(=O)c3c4c(sc3n12)CCCC4 | 38.3% | 41.2% | 40.3% | 54.9% | 63.2% | 63.6% | 48.4% | 47.1% | 54.1% | 56.3% | 30.5% | 24.8% | 66.4% | 56.5% | 48.5% | 42.7% | 27.7% | 32.5% | 30.2% | 60.7%
CN(C)c1ccc(-c2ccc3c(c2)c(-c2ccccc2)nc(=O)n3C)cn1 | 69.7% | 3.37% (active) | 62.6% | 50.4% | 61.3% | 46.2% | 31.3% | 14.2% | 57.5% | 20.7% | 30.4% | 11.7% | 27.8% | 34.3% | 30.4% | -42.8% (active) | 22% | 25.2% | 34.3% | 55.2%
